Several values for one entry are separate records, joined by “and”; a condition that tells them apart may be missing. Equal entries are not always repeated. Results filed as inconclusive are left out. The source holds several records for some structures; these can differ, active in one and inactive in another. Activity calls are given as the source filed them. Unless noted, calls come from the whole dose curve; as a rule, active = well fitted curve in the direction sought with a large enough effect in the repeat runs; inconclusive = weak or mixed curves; inactive = no such curve, though single readings can be large; an effect the other way counts as inactive or inconclusive.

Consider 12 compounds from PubChem BioAssay (Tox21).

The target of test [1] is Aryl hydrocarbon receptor (Homo sapiens) (UniProt P35869). Briefly: qHTS assay to identify small molecule that activate the aryl hydrocarbon receptor (AhR) signaling pathway (AID 743085).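 Note: HG2L7.5c1 human HepG2 liver cells with stably integrated DRE-driven firefly reporter; series mostly up to about 70 µM; nearly all actives have a fitted effect of over 15% in size.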 Summed up:
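Luminescence read-out: ONE-Glo reagent, 30 min at room temperature, in HG2L7.5c1 HepG2 reporter cells treated 24 h at 37C. Viability was measured beforehand by CellTiter-Fluor fluorescence after 30 min at 37C.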
(In qHTS, concentration-response curves come from the screen itself.)

A short description of test [2]: qHTS assay to identify small molecule antagonists of the peroxisome proliferator-activated receptor gamma (PPARg) signaling pathway - cell viability counter screen (AID 743194). Note: nearly all actives have a fitted effect of over 55% in size. Note: potency is the fitted concentration of half-maximal effect. The method, boiled down:
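Viability was measured as CellTiter-Glo luminescence in GeneBLAzer PPARg UAS-bla HEK293H cells. These cells had been exposed 17 h at 37 C to compounds together with rosiglitazone at 50 nM final, with the beta-lactamase readout taken in the same wells.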

Test [3] is described as follows: qHTS assay for small molecule agonists of the antioxidant response element (ARE) signaling pathway - cell viability counter screen (AID 743203; calls by dose curve; note: nearly all actives have a fitted effect of over 55% in size; note: potency is the fitted concentration of half-maximal effect). Summed up:
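Parallel cytotoxicity read-out for the ARE-bla screen: HepG2 reporter cells, 16 hrs with compounds, then CellTiter-Glo luminescence.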

A short description of test [4]: qHTS assay for small molecule activators of the heat shock response signaling pathway - cell viability counter screen (AID 743209). Note: nearly all actives have a fitted effect of over 50% in size. Summed up: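 To flag cytotoxic compounds, HSE-bla HeLa cells plated at 1500 cells/well were dosed for 5 h at 37 C, followed by the reporter FRET read and then CellTiter-Glo, with luminescence recorded 30 min after reagent addition.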

The nature of test [5]: qHTS assay to identify small molecule agonists of the peroxisome proliferator-activated receptor delta (PPARd) signaling pathway - cell viability counter screen (AID 743211). Note: nearly all actives have a fitted effect of over 55% in size. Note: potency is the fitted concentration of half-maximal effect. The method, boiled down:
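Read-out: CellTiter-Glo luminescence, 30 min RT, measured in the same wells as the beta-lactamase reporter. Cells: GeneBLAzer PPAR delta UAS-bla HEK293H, 3000 cells/well, compound exposure 17 h at 37C.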

The target of test [6] is Peroxisome proliferator-activated receptor delta (Homo sapiens) (UniProt Q03181). Briefly: qHTS assay to identify small molecule agonists of the peroxisome proliferator-activated receptor delta (PPARd) signaling pathway (AID 743212; calls by dose curve). The method, boiled down: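 Beta-lactamase reporter readout: a ratiometric FRET signal from the LiveBLAzer substrate after 2 h at room temperature. Compound exposure at 37 °C in PPARδ-bla HEK293H cells driven by an upstream activator sequence.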
Sequence of Peroxisome proliferator-activated receptor delta (Homo sapiens) (Q03181 whole entry, looked up): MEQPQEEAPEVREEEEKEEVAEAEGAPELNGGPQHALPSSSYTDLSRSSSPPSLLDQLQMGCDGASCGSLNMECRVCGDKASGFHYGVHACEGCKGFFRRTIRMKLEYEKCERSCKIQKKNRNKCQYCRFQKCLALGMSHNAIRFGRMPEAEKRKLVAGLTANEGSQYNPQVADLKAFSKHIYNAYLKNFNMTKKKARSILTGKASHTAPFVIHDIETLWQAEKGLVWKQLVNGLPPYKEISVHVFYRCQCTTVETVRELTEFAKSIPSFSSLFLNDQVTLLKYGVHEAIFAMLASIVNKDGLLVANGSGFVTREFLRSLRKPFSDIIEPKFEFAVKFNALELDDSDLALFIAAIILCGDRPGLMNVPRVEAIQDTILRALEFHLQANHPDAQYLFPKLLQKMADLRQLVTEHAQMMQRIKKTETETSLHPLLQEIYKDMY

A short description of test [7]: qHTS assay to identify small molecule antagonists of the peroxisome proliferator-activated receptor delta (PPARd) signaling pathway - cell viability counter screen (AID 743213). Note: nearly all actives have a fitted effect of over 50% in size. Note: potency is the fitted concentration of half-maximal effect. Summed up: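 PPARd-bla HEK293H cells (3000/well) got compound plus 300 nM L165041 agonist for 17 h at 37 C. Viability in the same wells came from CellTiter-Glo luminescence after 30 min at room temperature.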

Test [8] in a line: qHTS assay to identify small molecule agonists of the farnesoid-X-receptor (FXR) signaling pathway - cell viability counter screen (AID 743218). Note: nearly all actives have a fitted effect of over 45% in size. Note: potency is the fitted concentration of half-maximal effect. The method, boiled down: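 Same-well cytotoxicity check on FXR-UAS-bla HEK 293T cells: 5 h attachment, 16 h compound at 37 C, CellTiter-Glo luminescence read at room temperature after 30 min.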
Test [9] in a line: qHTS assay to identify small molecule agonists of the vitamin D receptor (VDR) signaling pathway - cell viability counter screen (AID 743224). Note: nearly all actives have a fitted effect of over 50% in size. Note: potency is the fitted concentration of half-maximal effect. The method, boiled down: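 Counter screen for cytotoxicity: VDR-bla cells at 2,000 cells/well, 16 h compound exposure, then CellTiter-Glo luminescence after the beta-lactamase measurement.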
A short description of test [10]: qHTS assay to identify small molecule that activate the aryl hydrocarbon receptor (AhR) signaling pathway - cell viability counter screen (AID 743086). Note: nearly all actives have a fitted effect of over 45% in size. Note: potency is the fitted concentration of half-maximal effect. Summed up: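 Cytotoxicity counter screen: CellTiter-Fluor signal (30 min, 37 C) in 4000 HepG2 cells/well carrying the DRE-luciferase reporter, following 24 h compound exposure at 37 C.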
Test [11] deals with Peroxisome proliferator-activated receptor gamma (Homo sapiens) (UniProt P37231). Briefly: qHTS assay to identify small molecule agonists of the peroxisome proliferator-activated receptor gamma (PPARg) signaling pathway (AID 743094; active = well fitted activation curve with a large enough effect in the signal ratio in the repeat runs, not every such curve was filed as active; the % refers to the signal ratio). The method, boiled down: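 Fluorescence-based beta-lactamase readout in HEK293H PPARg UAS-bla cells after 17 h compound exposure (37C) and 1 h B/G FRET substrate incubation at room temperature.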
Sequence of Peroxisome proliferator-activated receptor gamma (Homo sapiens) (P37231 whole entry, looked up): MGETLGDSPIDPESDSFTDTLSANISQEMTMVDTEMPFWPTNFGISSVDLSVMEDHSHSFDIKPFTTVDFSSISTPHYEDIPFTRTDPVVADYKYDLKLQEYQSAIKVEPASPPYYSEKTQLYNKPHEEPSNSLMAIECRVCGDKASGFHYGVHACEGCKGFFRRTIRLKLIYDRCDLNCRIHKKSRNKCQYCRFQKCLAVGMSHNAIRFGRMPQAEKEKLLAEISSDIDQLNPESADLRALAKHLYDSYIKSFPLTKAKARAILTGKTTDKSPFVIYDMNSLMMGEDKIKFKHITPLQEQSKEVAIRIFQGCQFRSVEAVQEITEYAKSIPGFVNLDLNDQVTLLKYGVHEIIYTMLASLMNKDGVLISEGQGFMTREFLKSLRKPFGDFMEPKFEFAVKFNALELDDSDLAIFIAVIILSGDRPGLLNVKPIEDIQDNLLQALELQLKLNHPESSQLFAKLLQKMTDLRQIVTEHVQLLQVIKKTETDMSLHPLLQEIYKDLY

Test [12] shares this target. Briefly: qHTS assay to identify small molecule antagonists of the peroxisome proliferator-activated receptor gamma (PPARg) signaling pathway (AID 743191; calls by dose curve; note: series mostly up to about 63 µM; nearly all actives have a fitted effect of over 30% in size). The method, boiled down:
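Beta-lactamase reporter under UAS control in HEK293H PPARg-bla cells; compound treatment 17 h at 37C. Read-out: fluorescence intensity after 1 h room-temperature incubation with LiveBLAzer B/G FRET substrate.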

Test [13] can be described thus: qHTS assay for small molecule agonists of the antioxidant response element (ARE) signaling pathway (AID 743202; active = well fitted activation curve with a large enough effect in the signal ratio in the repeat runs, not every such curve was filed as active; the % refers to the signal ratio; note: potency is the fitted concentration of half-maximal effect). The method, boiled down:
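After 16 hours of compound treatment at 37 C, HepG2 cells with a stably integrated ARE-driven beta-lactamase reporter were loaded 2 hours at room temperature with LiveBLAzer B/G FRET substrate and fluorescence intensity measured.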

A short description of test [14]: qHTS assay for small molecule activators of the heat shock response signaling pathway (AID 743210; active = well fitted activation curve with a large enough effect in the signal ratio in the repeat runs, with a control signal flat, not every such curve was filed as active; the % refers to the signal ratio; note: series mostly up to about 63 µM). Summed up: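 Compound exposure lasted 5 h at 37 C in HeLa cells carrying a heat-shock-element-driven beta-lactamase reporter. Read-out: fluorescence intensity after 2.5 h room-temperature loading with LiveBLAzer B/G FRET substrate.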
Test [15] concerns the target Peroxisome proliferator-activated receptor delta (Homo sapiens) (UniProt Q03181). Briefly: qHTS assay to identify small molecule antagonists of the peroxisome proliferator-activated receptor delta (PPARd) signaling pathway (AID 743215; active = well fitted inhibition curve with a large enough effect in the signal ratio in the repeat runs, not every such curve was filed as active; the % refers to the signal ratio;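 note: cells stimulated with agonist L165041 at 300 nM final during compound exposure; series mostly up to about 62 µM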). The method, boiled down:
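Screen format: qHTS, antagonist mode. HEK293H PPARd-bla cells received compound and 300 nM L165041 (final), 17 h, 37 C. Beta-lactamase detected via FRET substrate fluorescence, 2 h, room temperature.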

Test [16] has as its target Bile acid receptor (Homo sapiens) (UniProt Q96RI1). Briefly: qHTS assay to identify small molecule agonists of the farnesoid-X-receptor (FXR) signaling pathway (AID 743220; active = well fitted activation curve with a large enough effect in the signal ratio in the repeat runs, not every such curve was filed as active; the % refers to the signal ratio). The method, boiled down: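 FXR-UAS-bla HEK 293T cells carrying a UAS-driven beta-lactamase reporter were plated for 5 h at 37C/5% CO2, then exposed to DMSO-dissolved Tox21 10K compounds for 16 h at 37C. A LiveBLAzer B/G FRET substrate was loaded for 2 h at room temperature before fluorescence reading.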

Test [17] is described as follows: qHTS assay to identify small molecule antagonists of the farnesoid-X-receptor (FXR) signaling pathway - cell viability counter screen (AID 743221; active = well fitted cell-killing curve with a large enough effect in the repeat runs, not every such curve was filed as active; note: nearly all actives have a fitted effect of over 50% in size). Summed up:
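HEK 293T FXR-bla cells, 5 h pre-incubation; compound + CDCA 50 uM final, 16 h, 37 C; beta-lactamase FRET read first, then CellTiter-Glo luminescence, 30 min RT.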

The target of test [18] is Vitamin D3 receptor (Homo sapiens) (UniProt P11473). Briefly: qHTS assay to identify small molecule agonists of the vitamin D receptor (VDR) signaling pathway (AID 743222; calls by dose curve). The method, boiled down: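 Using LiveBLAzer B/G FRET detection, agonism was scored in VDR-bla cells exposed overnight (16 h, 37C) to DMSO-dissolved compounds; substrate incubation was 2 h at room temperature.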
Sequence of Vitamin D3 receptor (Homo sapiens) (P11473 whole entry, looked up): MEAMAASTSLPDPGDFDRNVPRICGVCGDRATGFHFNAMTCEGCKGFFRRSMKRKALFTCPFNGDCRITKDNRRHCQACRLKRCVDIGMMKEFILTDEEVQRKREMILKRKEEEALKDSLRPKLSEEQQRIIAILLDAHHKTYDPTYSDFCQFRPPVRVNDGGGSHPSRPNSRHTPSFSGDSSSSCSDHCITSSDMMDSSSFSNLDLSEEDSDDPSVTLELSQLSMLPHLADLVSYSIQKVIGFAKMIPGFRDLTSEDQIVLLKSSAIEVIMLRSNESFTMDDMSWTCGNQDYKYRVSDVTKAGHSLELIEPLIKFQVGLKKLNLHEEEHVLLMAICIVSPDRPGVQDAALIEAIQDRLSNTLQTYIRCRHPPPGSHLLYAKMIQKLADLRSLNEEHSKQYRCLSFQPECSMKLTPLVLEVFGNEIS

The target of test [19] is Bile acid receptor (Homo sapiens) (UniProt Q96RI1). Briefly: qHTS assay to identify small molecule antagonists of the farnesoid-X-receptor (FXR) signaling pathway (AID 743217; active = well fitted inhibition curve with a large enough effect in the signal ratio in the repeat runs, not every such curve was filed as active; the % refers to the signal ratio). The method, boiled down: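 Quantitative HTS, beta-lactamase reporter format: FXR-UAS-bla HEK 293T cells co-treated 16 h at 37 °C with compounds and 50 uM final chenodeoxycholic acid, then read by B/G FRET fluorescence.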
Sequence of Bile acid receptor (Homo sapiens) (Q96RI1 whole entry, looked up): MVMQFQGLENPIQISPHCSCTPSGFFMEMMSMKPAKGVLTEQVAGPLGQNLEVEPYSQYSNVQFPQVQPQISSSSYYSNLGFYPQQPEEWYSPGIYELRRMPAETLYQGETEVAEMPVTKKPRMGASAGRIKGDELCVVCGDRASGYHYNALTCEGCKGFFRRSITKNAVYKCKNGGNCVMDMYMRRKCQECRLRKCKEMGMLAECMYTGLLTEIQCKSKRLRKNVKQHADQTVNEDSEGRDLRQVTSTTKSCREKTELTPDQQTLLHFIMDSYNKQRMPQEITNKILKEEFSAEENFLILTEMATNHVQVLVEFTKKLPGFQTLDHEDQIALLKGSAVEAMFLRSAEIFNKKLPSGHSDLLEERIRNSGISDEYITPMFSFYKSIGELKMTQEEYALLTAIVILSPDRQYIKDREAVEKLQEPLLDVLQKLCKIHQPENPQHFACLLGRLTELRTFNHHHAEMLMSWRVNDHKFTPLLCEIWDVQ

Test [20] deals with Vitamin D3 receptor (Homo sapiens) (UniProt P11473). Briefly: qHTS assay to identify small molecule antagonists of the vitamin D receptor (VDR) signaling pathway (AID 743223; active = well fitted inhibition curve with a large enough effect in the signal ratio in the repeat runs, not every such curve was filed as active; the % refers to the signal ratio). Summed up:
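Beta-lactamase reporter read-out: FRET substrate fluorescence after 2 h at room temperature, following 16 h exposure of VDR-bla cells to test compound plus 3 nM (final) 1alpha,25-dihydroxyvitamin D3 agonist at 37C.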

Sequence of Aryl hydrocarbon receptor (Homo sapiens) (P35869 whole entry, looked up): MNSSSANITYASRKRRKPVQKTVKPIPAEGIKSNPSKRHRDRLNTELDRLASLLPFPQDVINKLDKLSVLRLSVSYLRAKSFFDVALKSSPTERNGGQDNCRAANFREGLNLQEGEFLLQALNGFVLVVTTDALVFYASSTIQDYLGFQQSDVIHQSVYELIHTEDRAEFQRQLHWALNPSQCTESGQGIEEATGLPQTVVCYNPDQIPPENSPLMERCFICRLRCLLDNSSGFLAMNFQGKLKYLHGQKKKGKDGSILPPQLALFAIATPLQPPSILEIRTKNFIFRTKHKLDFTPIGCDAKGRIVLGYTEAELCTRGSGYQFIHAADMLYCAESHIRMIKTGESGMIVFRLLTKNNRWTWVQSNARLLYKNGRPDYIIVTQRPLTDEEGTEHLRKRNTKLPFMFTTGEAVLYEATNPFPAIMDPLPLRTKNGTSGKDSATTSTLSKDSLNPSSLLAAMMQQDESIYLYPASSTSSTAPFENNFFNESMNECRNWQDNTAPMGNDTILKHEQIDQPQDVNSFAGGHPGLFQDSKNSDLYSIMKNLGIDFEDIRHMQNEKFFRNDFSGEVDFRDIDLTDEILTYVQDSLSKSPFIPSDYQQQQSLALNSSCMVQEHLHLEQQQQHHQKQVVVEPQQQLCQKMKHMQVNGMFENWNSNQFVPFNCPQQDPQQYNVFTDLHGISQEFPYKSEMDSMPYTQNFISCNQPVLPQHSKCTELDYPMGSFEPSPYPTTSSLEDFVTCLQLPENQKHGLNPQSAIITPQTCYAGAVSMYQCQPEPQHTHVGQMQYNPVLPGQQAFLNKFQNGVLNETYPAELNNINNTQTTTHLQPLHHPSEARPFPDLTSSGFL

As to `COC(=O)C1=C(C)NC(C)=C(C(=O)OCCN(C)Cc2ccccc2)C1c1cccc([N+](=O)[O-])c1` (stereo not drawn), the Potency entry in [1] and in test [4] was “inactive” in each case. Further, the Potency is 24.4 µM (active) and 33.5 µM (active) in test [2]; 24.2 µM (active) and 26.6 µM (active) in [3]; 24.4 µM (active) and 26.6 µM (active) in test [5]; 48.7 µM (active) and 26.6 µM (active) in test [7]; 24.4 µM (active) and 29.8 µM (active) in test [8]; 54.6 µM (active) in [9]. Also, in test [6], the compound was called inactive.
As for `CCCCC(CC)COC(=O)c1ccc(N(C)C)cc1` (stereo not drawn), the Potency result in [10], in test [11], in test [12], in test [2], in test [13] and in test [3] was “inactive” each time. The Potency entry in [4], in test [14], in test [5], in [7], in test [15] and in test [8] was “inactive” each time. The Potency entry in [17] and in test [9] was “inactive” in each case. Besides, the outcome in test [6], in test [16] and in [18] was inactive.
For the compound `CN(C)CCN(Cc1cccs1)c1ccccn1`, the Potency entry in test [10], in test [11], in [12], in test [2], in [13] and in test [3] was “inactive” each time. Further, the Potency result in [4], in [14], in test [5], in test [7], in test [15] and in test [8] was “inactive” in each case. In addition, the Potency entry in test [17] and in [9] was “inactive” each time. Further, in [6], the compound was called inactive.
Regarding `CC1=CC2C3CC(C=C3C)C2C1` (stereo not drawn), the Potency result in [10], in test [11], in test [12], in [2], in test [3] and in test [4] was “inactive” in each case. Also, the Potency result in test [14], in test [5], in [7], in [15], in test [17] and in [9] was “inactive” throughout. In [13], the Potency result was “inactive and 27.3 µM (active)”. For the same compound, the result in [6] was inactive.
Consider `Nc1ncn([C@@H]2O[C@H](CO)[C@@H](O)[C@H]2O)c(=O)n1`, for which the Potency result in [1], in test [12], in test [2], in test [3], in [4] and in [14] was “inactive” throughout. The Potency entry in test [5], in test [7], in test [8], in test [17] and in [9] was “inactive” each time. For the same compound, the Potency in test [10] is 5.31 µM (active). In addition, the compound was classed as inactive in test [6] and in [18].
Consider `CC(C)OC=O`, for which the Potency entry in test [10], in test [11], in [12], in [2], in test [13] and in test [3] was “inactive” in each case. Besides, the Potency entry in test [4], in test [14], in test [5], in test [7], in test [15] and in test [19] was “inactive” throughout. Also, the Potency entry in test [17] was “inactive”. Besides, the outcome in [6], in test [16] and in test [18] was inactive. Moreover, the Potency in test [9] is 52 µM (active) and inactive.
As to `COc1ccccc1/C=C/C=O`, the Potency entry in [10], in test [11], in test [12], in [2], in test [13] and in test [3] was “inactive” in each case. Also, the Potency result in test [4], in test [5], in test [7], in [15], in test [19] and in [17] was “inactive” in each case. Moreover, the Potency entry in [9] is “inactive”. Also, the compound was classed as inactive in test [6], in test [16] and in [20].
With `Nc1ccc(Nc2ccccc2)cc1`, the Potency result in test [1], in test [11], in [12], in [2], in [3] and in test [4] was “inactive” in each case. The Potency result in test [14], in [5], in [7], in test [17] and in [9] was “inactive” each time.
Regarding `CC(=O)c1ccccn1`, the Potency result in [10], in [11], in [12], in [2], in test [3] and in test [4] was “inactive” throughout. Moreover, the Potency result in [14], in test [5], in [7], in test [15], in test [19] and in test [8] was “inactive” each time. Besides, the Potency entry in test [17] and in test [9] was “inactive” throughout. Besides, the compound was classed as inactive in test [6], in test [16] and in [18].
For the compound `O=C1OC2(c3cc(Br)c(O)c(Br)c3Oc3c2cc(Br)c(O)c3Br)c2c(Cl)c(Cl)c(Cl)c(Cl)c21`, the Potency result in [1], in test [2], in [13], in test [3], in test [4] and in test [5] was “inactive” each time. The Potency entry in [7], in test [15], in test [17] and in test [9] was “inactive” each time. Besides, the Potency in test [10] was 9.7 µM (active) and 5.88 µM (active).
`O=CCc1ccccc1`: the Potency entry in [1], in test [10], in test [11], in test [2], in test [3] and in test [4] was “inactive” throughout. The Potency result in test [14], in test [5], in test [7], in [19], in test [8] and in test [17] was “inactive” in each case. In addition, in test [9], the Potency entry is “inactive”. Also, in test [16], the compound was called inactive.
Turning to `Cc1c(C(N)=O)cc([N+](=O)[O-])cc1[N+](=O)[O-]`, the Potency result in test [1], in test [10], in test [2], in test [13], in [3] and in test [4] was “inactive” in each case. Moreover, the Potency entry in test [5], in test [7], in [15], in [8], in test [17] and in [9] was “inactive” throughout. The call in [6] was inactive.
